FXN GAA850 act: increases GAA850 frataxin promoter reporter activity | HEK293 lucGAA850 FXN promoter luciferase reporter, 24 h; percent of 10 µM SAHA response | activation, % at 6 µM | AID 540364 | actives 0.56% (n = 360,000);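 active = activation above the average of all compounds screened plus 3 SD, cutoff fixed separately per campaign, cut at about 7.5% in these data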
AHR activator: activates the human aryl hydrocarbon receptor. actives 2.5% (n = 320,000). AHR-responsive luciferase reporter cells, luminescence. activation, % at 5 µM. P35869; in the data active = activation above about 47%
Target sequence (P35869 whole entry, looked up): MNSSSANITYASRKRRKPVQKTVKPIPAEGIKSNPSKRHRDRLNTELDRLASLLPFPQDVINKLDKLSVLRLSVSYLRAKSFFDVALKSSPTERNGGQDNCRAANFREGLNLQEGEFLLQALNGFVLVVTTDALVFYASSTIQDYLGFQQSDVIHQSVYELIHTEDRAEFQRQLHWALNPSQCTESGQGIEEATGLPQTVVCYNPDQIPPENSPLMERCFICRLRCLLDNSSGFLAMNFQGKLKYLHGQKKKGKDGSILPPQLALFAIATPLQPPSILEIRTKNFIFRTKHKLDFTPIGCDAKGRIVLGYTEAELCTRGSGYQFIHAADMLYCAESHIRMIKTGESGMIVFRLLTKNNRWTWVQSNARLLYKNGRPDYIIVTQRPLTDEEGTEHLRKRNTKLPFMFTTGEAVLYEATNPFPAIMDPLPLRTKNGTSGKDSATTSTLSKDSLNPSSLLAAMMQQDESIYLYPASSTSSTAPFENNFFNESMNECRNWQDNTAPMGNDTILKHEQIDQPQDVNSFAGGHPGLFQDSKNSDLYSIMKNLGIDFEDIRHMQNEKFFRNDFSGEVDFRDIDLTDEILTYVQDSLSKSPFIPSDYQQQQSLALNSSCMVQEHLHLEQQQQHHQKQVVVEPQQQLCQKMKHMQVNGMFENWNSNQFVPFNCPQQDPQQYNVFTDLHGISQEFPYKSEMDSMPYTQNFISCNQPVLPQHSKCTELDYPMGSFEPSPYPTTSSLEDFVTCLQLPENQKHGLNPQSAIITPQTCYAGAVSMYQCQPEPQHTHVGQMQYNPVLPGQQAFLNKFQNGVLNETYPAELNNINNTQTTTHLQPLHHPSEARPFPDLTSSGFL
HSP90 refold inh: blocks HSP90-mediated luciferase refolding in reticulocyte lysate; inhibition, % at 5.6 µM; Rabbit reticulocyte lysate, luciferase refolding luminescence, 3 h; actives 0.91% (n = 290,000);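 active = inhibition above the screen-wide mean plus 3 SD, computed separately per campaign, cut at about 16% in these data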;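 also: inhibitors lower the luminescence because luciferase stays unfolded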
HSF1 activator: increases HSF-1 driven luciferase reporter signal. NIH3T3-HGL HSF-1 luciferase reporter, MG132, 8 h; 100% = twice DMSO control signal. actives 1.7% (n = 300,000). AID 504408. activation, % at 9 µM;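 active = mean replicate activation of at least 50% with a set share of replicates each reaching 50%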
NR0B1 inh: inhibitors of human orphan nuclear receptor DAX1 (NR0B1) | P51843 | HEK293 Gal4-DAX1 luciferase reporter, luminescence | inhibition, % at 6.75 µM | actives 0.99% (n = 340,000) | AID 504766;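 active = inhibition above the mean over all tested compounds plus 3 SD, cut at about 4.2% in these data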;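 also: inhibition shows as a rise in luminescence from relieved DAX1 repression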
HSF1 inhib: HSF1 inhibition | actives 0.77% (n = 300,000) | AID 2098 | activity change, negative = inhibition, % at 7.5 µM (by protocol) | NIH3T3-HGL HSE-luciferase, MG132-induced, luminescence 8 h; hits give low values;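 active = more than half of replicate wells show activity change below -50%, luminescence cut by over half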;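 also: luciferase reports HSF-1 transcriptional activity via heat shock element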
AHR act cf: human AHR activation, confirmation | actives 87% (n = 2,300) | human cells, AHR-responsive luciferase reporter, luminescence | activation, % at 9 µM | shares compounds with AHR activator; in the data active = activation above about 49%;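 also: HepG2 hepatoma cells carrying a DRE-driven firefly luciferase reporter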
PXR act counter: counter-screen for AHR activators: human PXR activators | shares compounds with AHR activator | cell-based PXR reporter, luciferase luminescence | activation, % at 11.6 µM | actives 88% (n = 2,300) | AID 434939; in the data active = activation above about 11%;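 also: human hepatoma DPX-2 cells expressing full-length human PXR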
Numbers stand for hits; – = inactive; · = not tested or not shown. Sampled rows, rich in hits. Any-hit rate of the full collection: about 5.9%.

SMILES	FXN GAA850 act	AHR activator	HSP90 refold inh	HSF1 activator	NR0B1 inh	HSF1 inhib	AHR act cf	PXR act counter
CCCCc1ccc(Nc2ncccc2C#N)cc1	–	–	–	–	–	–	·	·
COc1ccc(Nc2nc(N)nc(CSc3nnc(N)s3)n2)cc1	–	112.3	–	–	–	–	109.8	15.4
CC(C)CC(=O)NC(=S)Nc1nc(-c2cccc3ccccc23)cs1	–	80	–	–	–	–	53	29
O=C(Nc1ccc2c(c1)OCO2)c1ccncc1	–	103	–	–	–	–	74	·
Oc1ccccc1/C=N/Nc1nc2ccccc2o1	–	–	–	–	–	–	·	·
COc1cc(NC(=O)C/C(C)=N/NC(=O)c2ccccn2)c(OC)cc1Cl	–	114	–	–	–	–	70	14
COc1c2occc2c(OC)c2c(=O)cc(C)oc12	–	104	–	–	–	–	77	13
CC(=O)Nc1cccc(-c2csc(Nc3ccc(C)cn3)n2)c1	–	145	–	67	–	–	–	34
O=C(C=Cc1cccs1)c1cccs1	–	·	·	·	–	·	·	·
CCN(CC)CCCC(C)Nc1nccc2c(Cl)cccc12 (stereo not given)	–	·	·	·	–	·	·	·
O=[N+]([O-])c1ccc(N/N=C\c2ccccc2OCc2ccccc2)cc1	–	84.7	–	–	–	–	61.9	46.3
Cn1c(/C=C/c2cccc(Br)c2)nc2ccccc2c1=O	–	–	–	–	–	–	·	·
CCC1CCCCN1C(=O)CCNC(=O)Cn1cnc2ccccc2c1=O (stereo not given)	–	–	–	–	–	–	·	·
COc1ccc(N=CC2=C(O)CC(c3ccccc3)CC2=O)c(OC)c1 (stereo not given)	–	116	–	–	–	–	104	21
CSc1ncccc1C(=O)N1CCN(S(=O)(=O)c2ccccc2)CC1	–	–	–	–	–	–	·	·
O=c1c2ccccc2nc2sc3ccccc3n12	–	113.2	–	·	–	·	155.0	14.2
CN1CCN(C(=O)C(=O)c2cn(CC(=O)N3CCCCCC3)c3ccccc23)CC1	–	·	·	·	–	·	·	·
O=C(CN1C(=O)NC2(CCc3ccccc32)C1=O)c1ccc(Br)s1 (stereo not given)	–	–	·	·	–	·	·	·
COC(=O)C1=C(C)NC(C)=C(C(=O)OC)C1c1ccc(-c2cc(Cl)ccc2Cl)o1	–	–	–	–	–	–	·	·
O=C(CSC1=NS(=O)(=O)c2cc(Cl)ccc2N1)NCCc1ccccc1	–	–	·	–	–	–	·	·
COc1cccc(Cn2nnc(C(=O)Nc3cc(C)ccc3OC)c2N)c1	–	128	–	–	–	–	–	26
CCOc1cccc(CN2CCCC(C(=O)c3cc(Cl)ccc3OC)C2)c1O (stereo not given)	–	–	–	–	–	–	·	·
COc1ccccc1C#Cc1cnc2c(c1)C(=O)N([C@H](C)CO)C[C@H](C)[C@@H](CN(C)S(=O)(=O)c1cn(C)cn1)O2	–	·	·	·	–	·	·	·
BrC(=C\c1ccccc1)/C=N/Nc1nc2ccccc2[nH]1	–	149	–	–	–	–	49	59
C/C(=C\c1ccc(Br)cc1)C(=O)c1c(C)cc(C)[nH]c1=O	–	·	–	–	–	–	·	·
SMILES	FXN GAA850 act	AHR activator	HSP90 refold inh	HSF1 activator	NR0B1 inh	HSF1 inhib	AHR act cf	PXR act counter
CCOc1cc2nc(-c3ccc(OC)c(OC)c3)nc(N3CC(C)OC(C)C3)c2cc1OC (stereo not given)	·	83.2	–	–	·	–	95.5	15.7
O=C(Nc1cccc(-c2csc(Nc3ccc(Cl)cc3)n2)c1)c1cccc(C(F)(F)F)c1	–	106	·	–	–	–	–	25
CC1(C(=O)Nc2ccccc2)CCN1C(=O)CCc1ccc(Cl)cc1Cl (stereo not given)	–	·	·	·	·	·	·	·
Cc1ccc(S(=O)(=O)c2ncccc2N)cc1	–	–	–	–	–	–	·	·
CN=c1scc(-c2ccc(Br)cc2)n1C	–	–	–	–	–	–	·	·
COc1ccccc1CN1CCc2c([nH]c3ccccc23)C1	–	98.7	–	–	–	–	89.7	27.1
O=C(CN1C(=O)NC2(CCCC2)C1=O)c1ccc(Cl)s1	–	–	·	–	–	–	·	·
COc1ccc(/C=N/Nc2ccc(C(=O)O)cc2)c(OC)c1OC	–	–	–	–	–	–	·	·
O=C(CSc1nccn1Cc1ccco1)Nc1ccc(F)cc1	–	–	–	–	–	–	·	·
Clc1cccc(-c2ccc(CNCc3ccccn3)o2)c1	–	121	–	–	–	–	87	24
COc1ccc2nc(NC(=O)C3CCN(C(=O)c4ccco4)CC3)sc2c1	–	–	–	–	–	–	·	·
Cc1ccc(-c2nc3ncccc3o2)cc1NC(=O)C(C)(C)C	–	91	–	–	–	–	91	32
N#Cc1ccc(OCC(=O)OCC(=O)N2CCc3ccccc32)cc1	–	·	·	·	–	·	·	·
COc1ccc(CCNC(=O)CSc2nc(C)nc3sccc23)cc1OC	–	–	–	–	–	–	·	·
Cc1ccc(C(=O)Nc2ccc3c(c2)OCO3)cc1S(=O)(=O)N1CCOCC1	–	–	–	–	–	–	·	·
Cn1c2ccccc2c(=O)c2cc(C#Cc3ccccn3)ccc21	–	96	–	–	–	–	115	28
CC(C)c1cc(Nc2cccc(O)c2)cc(C(C)C)c1O	·	–	–	–	·	–	·	·
c1ccc(CCNc2ncnc3scc(C4COc5ccccc5O4)c23)cc1 (stereo not given)	–	99	–	–	–	–	100	23
Cn1c(SCC(=O)N2c3ccccc3Sc3ccc(Cl)cc32)nnc1-c1ccco1	–	–	–	·	–	·	·	·
COc1ccc(-c2nc(CS(=O)CC(=O)NCc3ccco3)c(C)o2)cc1 (stereo not given)	–	–	–	–	–	–	·	·
Cc1c(NS(=O)(=O)c2cc(C(=O)NCc3ccco3)cc(Cl)c2Cl)c(=O)n(-c2ccccc2)n1C	–	97	·	–	–	–	102	201
CC1=C(C(=O)Nc2ccc(Br)cc2)C(c2ccco2)NC(=O)N1 (stereo not given)	–	107	–	–	–	–	–	–
CCOc1ncccc1C(=O)Nc1ccc(Cl)cc1	–	117.1	–	–	–	–	121.6	19.4
N/C(=N\c1nc2ccccc2o1)NC(=O)c1ccccc1F	–	104	–	–	–	–	167	15
COc1cc(NC(=O)C/C(C)=N/NC(=O)C(=O)NC2CCCCC2)c(OC)cc1Cl	–	97	–	–	–	–	–	–
O=C(Nc1ccc2c(c1)OCO2)c1ccc(Cl)nc1	–	88	–	–	–	–	149	23

Screening data (PubChem)
